Results filed as inconclusive are left out. Active and inactive are the calls of the source. Unless noted, the call rests on the fitted dose curve; in most records, active means well fitted curve in the direction sought with a large enough effect; inconclusive means small, poorly fitted or top-dose-only effect, or another doubt; inactive means no such curve, though single readings can be large; an effect the other way counts as inactive or inconclusive.
Columns and labels:
[1] = qHTS profiling of the MIPE4 collection as inhibitors of Plasmodium falciparum (3D7) proliferation (AID 743344; call rule not given here;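 further: scaled between DMSO vehicle wells and 0.29 µM artemisinin as full inhibition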); settings: P. falciparum 3D7 in erythrocytes, SYBR Green DNA fluorescence, 72 h; at 28.5 µM unless noted
How it was run: (§1)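 Erythrocytes infected with P. falciparum (0.3% parasitemia, 2.5% hematocrit) incubated with compounds 72 h at 37 C, 5% CO2. Lysis with saponin/Triton buffer containing SYBR Green I, overnight at room temperature in the dark; DNA fluorescence (485/535 nm) normalised to 0.29 uM artemisinin and DMSO.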

[2] = qHTS profiling of the MIPE4 collection as inhibitors of Plasmodium falciparum (DD2) proliferation (AID 743345; call rule not given here); settings: P. falciparum Dd2 in erythrocytes, SYBR Green DNA, 72 h; at 28.5 µM unless noted
How it was run: as §1

[3] = qHTS profiling of the MIPE4 collection as inhibitors of Plasmodium falciparum (DD2) proliferation (Rep 2) (AID 743346; call rule not given here); settings: P. falciparum Dd2 in erythrocytes, SYBR Green DNA, 72 h; at 28.5 µM unless noted
How it was run: as §1

[4] = qHTS profiling of the MIPE4 collection as inhibitors of Plasmodium falciparum (HB3) proliferation (AID 743347; call rule not given here;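 further: plate controls were DMSO vehicle wells for no effect and artemisinin wells for full effect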); settings: P. falciparum HB3 in erythrocytes, SYBR Green DNA, 72 h; at 28.5 µM unless noted
How it was run: as §1

[5] = High-throughput drug toxicity screening in the BPDCN cell line Gen2.2 (AID 1224824; call rule not given here;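 further: cells exposed to compounds for 48 h before reading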); settings: Gen2.2 BPDCN cells; at 45.8 µM (top of the series) unless noted
How it was run: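 Gen2.2, 500 cells/well, phenol red-free RPMI/10% FBS/Pen-Strep; 48 h cpd, 37 °C/5% CO2; CTG lum, 15 min RT. Norm: DMSO = 100%, bortezomib 9.2 uM final = 0%.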

[6] = High-throughput drug toxicity screening in the BPDCN cell line Cal-1 (AID 1224825; call rule not given here); settings: Cal-1 BPDCN cell viability, qHTS; at 45.8 µM (top of the series) unless noted
How it was run: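 Exponentially growing Cal-1 cells, 500 per well in phenol red-free RPMI with 10% FBS, were exposed to compounds for 48 h at 37 °C, 5% CO2. Viability was read by CellTiter-Glo luminescence and normalised to DMSO (100%) and 9.2 uM bortezomib (0%).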

[7] = qHTS assay for measurement of the activity of small molecule inhibitors on Zika virus induced Caspase-3 activity in human iPSC derived neural progenitor cells (hNPCs) (AID 1224857); further: % of control where 0% means no effect; nearly all actives have a fitted effect of over 65% in size
How it was run: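 Pretreat hNPCs with compound 1 h; infect ZIKV 2 FFU/cell; 6 h 37 C, 5% CO2; Caspase-Glo 3/7, 30 min RT; luminescence; normalize to no-virus and virus-only wells.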

[8] = qHTS assay for measurement of the activity of small molecule inhibitors on Zika virus induced Caspase-3 activity in human astrocytoma cells (AID 1224859);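 further: plate controls were ZIKV-infected untreated cells for no effect and uninfected cells for full effect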
How it was run: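 Human SNB-19 astrocytoma cells in RPMI 1640 with 10% FBS receive compound one hour ahead of Zika virus at 2 FFU/cell. After 6 h infection, caspase-3/7 activity is detected by Caspase-Glo luminescence.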

[9] = qHTS Screen of the MIPE 4.0 Collection Against Ewings Sarcoma (RDES) (AID 1259252); further: nearly all actives have a fitted effect of over 35% in size; further: potency means the concentration at half of the fitted maximal effect
How it was run: (§2)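 Measured: ATP luminescence (CellTiter-Glo) 10 min after reagent addition, following 48 h drug treatment. Relative luciferase units converted to percent activity, with no-cell wells as full and DMSO wells as zero inhibition.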

[10] = qHTS Screen of the MIPE 4.0 Collection Against Ewings Sarcoma (TC71) (AID 1259253); further: nearly all actives have a fitted effect of over 40% in size; further: potency means the concentration at half of the fitted maximal effect
How it was run: as §2

[11] = qHTS Screen of the MIPE 4.0 Collection Against Ewings Sarcoma (EW8) (AID 1259255); further: nearly all actives have a fitted effect of over 35% in size; further: potency means the concentration at half of the fitted maximal effect;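 on viability: 100% = DMSO-treated cells and 0% = medium-only wells without cells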
How it was run: as §2

[12] = qHTS Assay for Identifying Gametocytocidal Compounds (AID 743244); further: potency means the concentration at half of the fitted maximal effect;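 on max response: on the % scale 0 is the no-effect control and ±100 the full control effect; actives lower the fluorescent signal which means gametocytes are killed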; settings: P. falciparum 3D7 stage III-V gametocytes, alamarBlue, 72 h; max response: stronger effect = lower value
How it was run: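 Compounds are pinned into medium, gametocytes (stage III–V, 3D7, 20,000 cells/well) added, and plates held 72 h at 37 °C in 5% CO2. AlamarBlue follows for 24 h before fluorescence reading.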

[13] = qHTS profiling for inhibitors of Plasmodium falciparum (3D7) proliferation (AID 743322; call rule not given here;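 further: infected erythrocytes exposed to compound for 72 h before lysis; 100% = DMSO vehicle wells and 0% = 0.29 µM artemisinin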); settings: P. falciparum 3D7 proliferation; at 28.7 µM (top of the series)
How it was run: as §1

[14] = qHTS profiling for inhibitors of Plasmodium falciparum (DD2) proliferation (AID 743323; call rule not given here); settings: lower = more inhibition; at 28.7 µM (top of the series)
How it was run: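 Parasite proliferation measured via DNA-dye fluorescence, as uninfected erythrocytes lack DNA. Cultures at 0.3% parasitemia and 2.5% hematocrit incubated 72 h with compound; signal scaled between vehicle and 0.29 uM artemisinin wells.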

[15] = qHTS profiling for inhibitors of Plasmodium falciparum (HB3) proliferation (AID 743324); settings: Plasmodium falciparum HB3 blood-stage proliferation; at 28.7 µM (top of the series);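 further: 100% = DMSO vehicle wells and 0% = artemisinin-treated control wells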
How it was run: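 P. falciparum HB3 grown in erythrocytes (0.3% parasitemia, 2.5% hematocrit final) with compound for 72 h at 37 C, 5% CO2. Parasite DNA detected by SYBR Green after saponin/triton lysis overnight; normalized to 0.29 uM artemisinin and DMSO.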

[16] = qHTS assay for cell viability of HEK293 cells (AID 743288); settings: ATP luminescence (CellTiter-Glo), 18 h, stronger effect = lower value; further: on the % scale 0 is the no-effect control and ±100 the full control effect; nearly all actives have a fitted effect of over 50% in size
How it was run: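 The Tox21 protocol used parental HEK293 cells treated for 18 h at 37 C with compounds delivered by pintool; ATP-coupled luminescence after 30 min at room temperature gave viability.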

[17] = qHTS assay for cell viability of the p53RE-bla HCT-116 cell line (AID 743292); further: on the % scale 0 is the no-effect control and ±100 the full control effect; nearly all actives have a fitted effect of over 55% in size
How it was run: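 ATP-based luminescent viability (CellTiter-Glo, 30 min RT) after 16 h compound treatment at 37 C of p53RE-bla HCT-116 cells, seeded at 4,000 cells/well and rested 5 h before dosing.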

| SMILES | parasite growth, % of DMSO control [1] | parasite growth remaining, % of DMSO control (lower = more inhibition) [2] | parasite growth, % of control (lower = inhibition) [3] | growth, % of control [4] | cell viability, % of control (lower = more cytotoxic) [5] | viability (% of control) [6] | Potency [7] | Potency [8] | Potency [9] | Potency [10] | Potency [11] | Potency [12] | remaining parasite growth % (stronger effect = lower value) [13] [%] | activity, percent of control [14] [%] | remaining proliferation (% of control), lower = more inhibition [15] [%] | max response [12] | max response [16] | outcome [17] |
| --- | --- | --- | --- | --- | --- | --- | --- | --- | --- | --- | --- | --- | --- | --- | --- | --- | --- | --- |
| COc1ccc(C[C@@H](C)[C@@H](C)Cc2ccc(OC)c(OC)c2)cc1OC | 62.3% | 87.5% | 60.3% | 30.9% | 6.99% | 8.52% | inactive | inactive | 0.743 µM (active) | 1.18 µM (active) | 1.18 µM (active) | – | – | – | – | – | – | – |
| COC(=O)C1C2CC3c4[nH]c5cc(OC)ccc5c4CCN3CC2CC(OC(=O)c2cc(OC)c(OC)c(OC)c2)C1OC (configuration not stated) | 10.2% | 39.3% | 20% | 9.05% | 120% | 78.7% | inactive | inactive | 2.64 µM (active) | 2.64 µM (active) | 2.96 µM (active) | 42.9 µM (active) | 1.2 | 9.89 | 2.79 | – | – | – |
| CCCCCCCN(CC)CCCC(O)c1ccc(NS(C)(=O)=O)cc1 (configuration not stated) | – | 83.7% | 72% | 54% | 213% | 81.4% | inactive | inactive | inactive | inactive | inactive | – | – | – | – | -2.04% (inactive) | – | – |
| C[C@H](CCC(=O)O)[C@H]1CC[C@H]2[C@@H]3[C@H](O)C[C@@H]4C[C@H](O)CC[C@]4(C)[C@@H]3CC[C@]12C | – | – | – | – | 114% | 97.2% | inactive | inactive | inactive | inactive | inactive | – | – | – | – | – | – | – |
| COc1cc(C=CC(=O)CC(=O)C=Cc2ccc(O)c(OC)c2)ccc1O | 4.86% [at 57.5 µM] | 7.94% [at 57.5 µM] | 16.5% [at 57.5 µM] | 2.99% [at 57.5 µM] | 5.74% [at 92.2 µM] | 5.08% [at 92.2 µM] | inactive | inactive | 7.62 µM (active) | 21.5 µM (active) | 6.05 µM (active) | – | -1.44 | -0.402 | 0.164 | – | – | – |
| NC(=O)c1ncn([C@@H]2O[C@H](CO)[C@@H](O)[C@@H]2O)c1N | 96.5% | 91.5% | 95.2% | 68.2% | 191% | 112% | inactive | inactive | inactive | inactive | inactive | – | 94.2 | 92.4 | 92.9 | – | – | – |
| CNC(=O)c1ccc(Nc2cc(Nc3ccccc3S(=O)(=O)C(C)C)c3cc[nH]c3n2)nc1 | 4.82% | 11.9% | 12.7% | 2.73% | 19.7% | 3.36% | inactive | inactive | 5.9 µM (active) | 4.18 µM (active) | 0.59 µM (active) | – | – | – | – | – | – | – |
| Nc1ncn([C@@H]2O[C@H](CO)[C@@H](O)[C@@H]2O)c(=O)n1 | 100% | 95.9% | 92.3% | 95% | 15.6% | 5.42% | inactive | inactive | 6.62 µM (active) | 4.18 µM (active) | 7.43 µM (active) | – | 96.3 | 90.8 | 89.3 | – | – | – |
| Nc1cccc2c1C(=O)N(C1CCC(=O)NC1=O)C2=O (configuration not stated) | 97.4% | 95.1% | 113% | 49.9% | 52.1% | 88.7% | inactive | inactive | inactive | inactive | inactive | – | – | – | – | – | – | – |
| OC[C@@H](O)[C@@H](O)[C@H](O)[C@@H](O)CO | 100% | 91.5% | – | 70.6% | 201% | 126% | inactive | inactive | inactive | inactive | inactive | – | – | – | – | – | -5.81% (inactive) | – |
| CO[C@@H]1[C@@H](O)[C@H](O)[C@@H](n2c3c(Cl)cccc3c3c4c(c5c6cccc(Cl)c6[nH]c5c32)C(=O)NC4=O)O[C@@H]1CO | 7.5% | 7.89% | 8.26% | 8.64% | 12.9% | 5.01% | inactive | inactive | 0.105 µM (active) | 0.0935 µM (active) | 0.105 µM (active) | – | – | – | – | – | – | – |
| CC(C=CC1=C(C)CCCC1(C)C)=CC=CC(C)=CC(=O)Nc1ccc(O)cc1 | 4.7% [at 57.5 µM] | – | 18.5% [at 57.5 µM] | 7.5% [at 57.5 µM] | 5.64% [at 92.2 µM] | 4.87% [at 92.2 µM] | inactive | inactive | 2.41 µM (active) | 5.4 µM (active) | 4.29 µM (active) | – | – | – | – | – | – | inactive |
| CCc1nc(-c2cccc(C)c2)c(-c2ccnc(NC(=O)c3ccccc3)c2)s1 | 21.9% | 47.6% | 49.3% | 29.7% | 229% | 25.7% | inactive | inactive | 14.8 µM (active) | 18.7 µM (active) | 20.9 µM (active) | – | – | – | – | – | – | – |
| C[C@]12CC[C@@H]3c4ccc(O)cc4CC[C@H]3[C@H]1CC[C@H]2O | 65.8% | 93.3% | 74% | 86.3% | 50.6% | 12.5% | inactive | inactive | 8.33 µM (active) | 16.6 µM (active) | 18.7 µM (active) | – | – | – | – | – | -7.02% (inactive) | inactive |
| NC1=N[C@H]2[C@H](CS[C@H]2CCCCC(=O)O)N1 | – | – | – | – | 175% [at 23.2 µM] | 126% [at 23.2 µM] | inactive | inactive | inactive | inactive | – | – | – | – | – | – | – | – |
| C[C@H](O)[C@@H]1C(=O)N2C(C(=O)O)=C(S[C@@H]3CN[C@H](CNS(N)(=O)=O)C3)[C@@H](C)[C@@H]12 | 107% | 99.1% | 82.6% | 87.8% | 119% | 112% | inactive | inactive | inactive | inactive | inactive | – | – | – | – | – | – | – |
